# Measured values as given in PubChem BioAssay.
# Results filed as inconclusive are left out. Calls of active or inactive are those of the source. Cut-off read from the data, not from the text of the source, unless noted: active = inhibition above about 80%; inactive = the rest.
# What was measured:
# [1] = growth inhibition of DIPG glioma cells, dose response, cell-based, SU-DIPG-XIII, MIPE5.0, CellTiter-Glo, qHTS (AID 1347064; cut-off not given, nearly all actives have AC50 up to about 23 µM;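 for AC50: cells exposed to compound for 48 hours before the viability read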); conditions: SU-DIPG-XIII viability, CellTiter-Glo ATP luminescence
# [2] = viability loss in pontine glioma line – cell-based, SU-DIPG-XXV, MIPE5.0, CellTiter-Glo, qHTS, dose response (AID 1347065; cut-off not given, nearly all actives have AC50 up to about 26 µM;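 note: cells exposed to compound for 48 hours before ATP readout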); conditions: CellTiter-Glo ATP luminescence
# [3] = JHH-DIPG-1 glioma cell viability, MIPE5.0 library, CellTiter-Glo luminescence, qHTS (AID 1347067; cut-off not given, nearly all actives have AC50 up to about 26 µM;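 note: cells exposed to compound for 48 hours before readout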); conditions: JHH-DIPG-1 glioma viability, CellTiter-Glo ATP luminescence
# [4] = SU-DIPG-XXV glioma cell viability, MIPE5.0 library, qHTS (AID 1347068; cut-off not given, nearly all actives have IC50 up to about 30 µM;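 note: cells exposed to compound for 48 hours before viability readout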)
# [5] = LFS_MB_P medulloblastoma growth inhibition, cell-based, chromothripsis tumors, cisplatin or BGB combos (AID 1671449); conditions: LFS_MB_P medulloblastoma cells;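 note: cells exposed for 96 hours; 0% = vehicle DMSO and 100% = killing by high DMSO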
# [6] = HDN33 neuroblastoma growth inhibition, cell-based, chromothripsis tumors, cisplatin or BGB combos (AID 1671450); conditions: HDN33 neuroblastoma cells, stronger effect = higher value;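 note: cells exposed to compound for four days; 0% = vehicle DMSO and 100% = cell killing by high DMSO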
# [7] = ICB984 medulloblastoma cell growth inhibition, synergistic combos for chromothripsis tumors, cisplatin or BGB combos (AID 1671451; call rule not given here;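 note: cells exposed for 96 hours before readout; 0% = vehicle DMSO and 100% = killing by high DMSO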); conditions: ICB984 medulloblastoma cells, drug combinations, stronger effect = higher value
# [8] = LFS_MB_1R medulloblastoma cell growth inhibition, synergistic combos for chromothripsis tumors, cisplatin or BGB combos (AID 1671452); conditions: LFS_MB_1R medulloblastoma cells, stronger effect = higher value;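 note: cells exposed for 96 hours before readout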
# [9] = HTB85 osteosarcoma cell growth inhibition, synergistic combos for chromothripsis tumors, BGB or cisplatin IC20 combos (AID 1671453); conditions: HTB85 osteosarcoma cells, drug combinations, stronger effect = higher value;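 note: cells exposed for 96 hours before readout; 0% = vehicle DMSO and 100% = high DMSO killing control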
# [10] = CRL2098 osteosarcoma cell growth inhibition, synergistic combos for chromothripsis tumors, BGB or cisplatin IC20 combos (AID 1671454); conditions: CRL2098 osteosarcoma cells, drug combinations, stronger effect = higher value;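 note: cells exposed for 96 h before readout; 0% = vehicle DMSO and 100% = killing by high DMSO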
# [11] = HD-MB03 medulloblastoma cell growth inhibition, synergistic combos for chromothripsis tumors, BGB or cisplatin IC20 combos (AID 1671455; in the data active = inhibition above about 83%;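 note: 0% = vehicle DMSO and 100% = high DMSO as cytotoxic control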); conditions: HD-MB03 medulloblastoma cells, stronger effect = higher value
# [12] = UWB1.289 ovarian carcinoma cell growth inhibition, synergistic combos for chromothripsis tumors, BGB or cisplatin combos (AID 1671456); conditions: UWB1.289 ovarian carcinoma cells, stronger effect = higher value;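 note: cells exposed to compound for four days; 0% = vehicle DMSO and 100% = killing by high DMSO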
# [13] = LFS_MB_2R medulloblastoma cell growth inhibition, synergistic combos for chromothripsis tumors, cisplatin combos (AID 1671457); conditions: LFS_MB_2R medulloblastoma cells, stronger effect = higher value;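 note: cells exposed to compound for four days before readout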
# [14] = MDA-MB-436 breast carcinoma cell growth inhibition, synergistic combos for chromothripsis tumors, BGB or cisplatin combos (AID 1671458; call rule not given here;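 note: cells exposed for 96 hours; 0% = vehicle DMSO and 100% = killing by high DMSO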); conditions: MDA-MB-436 breast carcinoma growth inhibition, drug combinations, stronger effect = higher value
# [15] = UWB1.289_BRCA1 ovarian cancer growth, cell-based, BGB or cisplatin combinations (AID 1671459); conditions: UWB1.289 BRCA1 ovarian carcinoma, drug combinations, stronger effect = higher value
# [16] = human astrocyte viability loss, single and combined drugs, cytotoxicity control for chromothriptic childhood tumor combination screen, cell-based, BGB or cisplatin IC20 combos (AID 1671460); conditions: Human astrocytes, drug combinations, stronger effect = higher value;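 note: cells exposed to compounds for 96 hours before viability readout; 0% = vehicle and 100% = killing control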
# [17] = growth inhibition of BT084 medulloblastoma cells, cell-based, ICGC_MB145, cisplatin and BGB IC40 combos (AID 1671461); conditions: drug combinations, stronger effect = higher value;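 note: cells exposed to drugs for 96 hours; 0% = vehicle DMSO and 100% = high DMSO full killing control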
# [18] = growth inhibition of RCMB18 medulloblastoma cells, cell-based, cisplatin and BGB IC40 combos (AID 1671462); conditions: stronger effect = higher value;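 note: cells exposed to compound for four days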
# [19] = growth inhibition of CRL1545 osteosarcoma cells, cell-based, cisplatin and BGB IC20 combos (AID 1671464); conditions: stronger effect = higher value;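 note: cells exposed to compound for 96 hours before readout; 0% = vehicle DMSO and 100% = high DMSO killing control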
# [20] = SU-DIPG-VI glioma cell viability, MIPE4.0 library, CellTiter-Glo luminescence, qHTS (AID 1347066; cut-off not given, nearly all actives have AC50 up to about 30 µM;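 note: cells exposed to compound for 48 hours before readout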); conditions: CellTiter-Glo ATP luminescence
# [21] = sensitizers of A549 cells to miR-34 induction, primary screen, imaging, A549 dox-inducible miR-34, nuclei and caspase counts (AID 1347080;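 active = compounds whose cell count with miR-34 switched on is under 0.7 times the count with it off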); conditions: A549 miR-34 inducible, Hoechst nuclei count, 48 h
# [22] = survival rescue of mitochondrial mutant cells in low glucose, primary screen, MELAS cybrids, Rieske KO mouse fibroblasts, CellTiter-Glo (AID 1508586;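 active = mean z-score across replicates of 1.96 or higher in either the MELAS or the Rieske mutant cell line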;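 note: z relative to plate mean and SD of compound and empty wells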)
# [23] = measured here: combination with BGB IC40, at 0.05 µM
# [24] = measured here: with BGB IC20 combination, at 0.5 µM
# [25] = measured here: with cisplatin IC20 combination, at 0.5 µM
# [26] = measured here: combination with cisplatin, at 0.5 µM
# [27] = measured here: combination with cisplatin, at 5 µM
smiles,measurement,setting,value
c1cc(Nc2cc(C3CC3)[nH]n2)nc(Nc2ccc3nc[nH]c3c2)n1,AC50,[1],468 nM (active)
same,AC50,[2],590 nM (active)
same,AC50,[3],742 nM (active)
same,IC50,[4],1480 nM (active)
same,inhibition,"[5]; at 0.5 µM, stronger effect = higher value",-28.9% (inactive)
same,inhibition,"[5]; measured here: combination with BGB IC20, at 0.005 µM",-28.7%
same,inhibition,"[5]; measured here: combination with BGB IC40, at 0.005 µM",66.9%
same,inhibition,[5]; [23],3.2%
same,inhibition,"[5]; measured here: combination with cisplatin, at 0.5 µM, stronger effect = higher value",-45.7%
same,inhibition,"[5]; measured here: combination with cisplatin, at 5 µM, stronger effect = higher value",97.7%
same,inhibition,"[6]; BGB combo, at 5 µM",80.3%
same,inhibition,[6]; at 0.5 µM,13.6% (inactive)
same,inhibition,"[6]; cisplatin combo, at 5 µM",56.8%
same,inhibition,[6]; [24],15.5%
same,inhibition,[6]; [25],11.8%
same,inhibition,"[6]; single agent, at 5 µM",65%
same,inhibition,"[7]; BGB IC20 combo, at 0.005 µM",91.8%
same,inhibition,"[7]; BGB IC40 combo, at 0.005 µM",91.5%
same,inhibition,"[7]; BGB IC40 combo, at 0.05 µM",101%
same,inhibition,[7]; at 0.5 µM,-13.7% (inactive)
same,inhibition,"[7]; cisplatin combo, at 0.05 µM",102%
same,inhibition,"[7]; cisplatin combo, at 0.5 µM",-28%
same,inhibition,"[7]; cisplatin combo, at 5 µM",-12.8%
same,inhibition,"[7]; measured here: 5 uM single agent, at 5 µM",-7.27%
same,inhibition,[8]; at 0.5 µM,96.2% (active)
same,inhibition,[8]; [23],10.7%
same,inhibition,[8]; [26],97.7%
same,inhibition,[8]; [27],98.3%
same,inhibition,[9]; at 0.5 µM,92.1% (active)
same,inhibition,"[9]; measured here: with BGB IC20, at 0.5 µM",97.4%
same,inhibition,"[9]; measured here: with BGB IC20, at 5 µM",98.4%
same,inhibition,"[9]; measured here: with cisplatin IC20, at 0.5 µM",83.5%
same,inhibition,"[9]; measured here: with cisplatin IC20, at 5 µM",99.3%
same,inhibition,"[9]; single agent, at 5 µM",99.5%
same,inhibition,[10]; at 0.5 µM,28.9% (inactive)
same,inhibition,"[10]; measured here: combination with BGB at IC20, at 0.5 µM",57.3%
same,inhibition,"[10]; measured here: combination with cisplatin at IC20, at 0.5 µM",27.4%
same,inhibition,[11]; at 0.5 µM,31.9% (inactive)
same,inhibition,"[11]; measured here: combo with BGB at IC20, at 0.5 µM",43.7%
same,inhibition,"[11]; measured here: combo with cisplatin at IC20, at 0.5 µM",6.87%
same,inhibition,[12]; at 0.5 µM,67.4% (inactive)
same,inhibition,"[12]; measured here: inhibition with BGB combination, at 0.05 µM",37.1%
same,inhibition,"[12]; measured here: inhibition with cisplatin combination, at 0.05 µM",-9.86%
same,inhibition,[13]; at 0.5 µM,80.7% (active)
same,inhibition,[13]; [26],87.3%
same,inhibition,[13]; [27],91.1%
same,inhibition,[14]; at 0.5 µM,23.1% (inactive)
same,inhibition,"[14]; measured here: BGB combination, at 0.5 µM",22.4%
same,inhibition,"[14]; measured here: BGB combination, at 5 µM",75.1%
same,inhibition,"[14]; measured here: cisplatin combination, at 0.5 µM",5.08%
same,inhibition,"[14]; measured here: cisplatin combination, at 5 µM",88.8%
same,inhibition,"[15]; BGB combination, concentration series, at 5 µM",73.5%
same,inhibition,[15]; at 0.5 µM,79.3% (inactive)
same,inhibition,"[15]; cisplatin combination, concentration series, at 5 µM",72.2%
same,inhibition,[16]; at 0.5 µM,14.6% (inactive)
same,inhibition,"[16]; measured here: combo with BGB IC20, at 0.5 µM",33.6%
same,inhibition,"[16]; measured here: combo with cisplatin IC20, at 0.5 µM",-4.62%
same,inhibition,[17]; at 0.5 µM,44.8% (inactive)
same,inhibition,"[17]; cisplatin combination, at 0.5 µM",31.8%
same,inhibition,"[17]; cisplatin combination, at 5 µM",-81%
same,inhibition,"[17]; measured here: BGB IC40 combination 0.05 uM, at 0.05 µM",-10.1%
same,inhibition,"[17]; single agent, at 5 µM",22.9%
same,inhibition,[18]; at 0.5 µM,73.8% (inactive)
same,inhibition,"[18]; cisplatin combo, at 5 µM",83.5%
same,inhibition,"[18]; measured here: BGB IC40 combination, at 0.05 µM",22.4%
same,inhibition,[18]; [26],76.4%
same,inhibition,"[18]; single agent, at 5 µM",84.3%
same,inhibition,[19]; at 0.5 µM,-7.32% (inactive)
same,inhibition,[19]; [24],-9.54%
same,inhibition,[19]; [25],-7.92%
same,inhibition,"[19]; single agent, at 0.05 µM",-26.3%
same,inhibition,"[19]; single agent, at 5 µM",81.3%
CN(C)Cc1cccc(N=C(c2ccccc2)c2c(O)[nH]c3cc(C(=O)N(C)C)ccc23)c1,outcome,[1],inactive
same,outcome,[20],inactive
same,IC50,[4],18600 nM (active)
same,fold change,"[21]; stronger effect = lower value, cell number ratio, induced over uninduced",0.785 (inactive)
same,fold change,[21]; measured here: relative caspase fold change +Dox/-Dox,1.01
same,cell count,"[21]; measured here: total cells with miR-34 induction, stronger effect = lower value",3180
same,cell count,[21]; measured here: total cells without miR-34 induction,4050
same,z-score,"[22]; MELAS cybrid survival, CellTiter-Glo 48 h, stronger effect = higher value",-0.347 (inactive)
same,z-score,"[22]; Rieske KO mouse fibroblast survival, CellTiter-Glo 72 h",0.635
